Measured values as given in PubChem BioAssay (NCATS).
Records with an inconclusive call do not appear. Active and inactive are the calls of the source. Unless noted, the call rests on the fitted dose curve; in most records, active means well fitted curve in either direction with a large enough effect (not every such curve was filed as active); inconclusive means small, poorly fitted or top-dose-only effect, or another doubt; inactive means flat fitted curve, though single readings scatter.

Tests used:
[1] = target: Lysosomal acid glucosylceramidase (Homo sapiens) (UniProt P04062); test: Glucocerebrosidase-p2 (AID 348; in the data active means potency below about 10 µM; further: potency means the concentration at half of the fitted maximal effect); conditions: purified GBA, blue fluorogenic substrate, 40 min
Summary of the method: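 Normal human glucocerebrosidase (0.2 nM) with blue fluorogenic substrate (80 uM final) in citrate/phosphate pH 5.9 with 10mM sodium taurocholate, 0.01% tween-20; 40 min RT, NaOH/glycine stop; fluorescence Ex 365/Em 440; AC50 from a titration from 0.6 nM upwards.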

[2] = AP1 Signaling Pathway (AID 357); conditions: ME-180 AP-1-bla reporter, EGF-induced, beta-lactamase ratio, 5 h; at 7.69 µM (top of the series) unless noted;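 further: ME-180 reporter cells stimulated with EGF at its EC50 level; on the % scale 0 is the no-effect control and ±100 the full control effect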
Summary of the method: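 Modulation of EGF-driven AP-1 transcription was assessed with a beta-lactamase reporter in ME-180 cells. Compound and EC50 EGF were co-incubated 5 hours at 37 °C before 2.5-hour CCF4 loading at room temperature and dual-emission reading.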

[3] = NFAT Signaling Pathway (AID 444); conditions: Jurkat NFAT-bla M1, carbachol, beta-lactamase ratio, 5 h; at 7.69 µM (top of the series) unless noted;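 further: carbachol stimulus at about its EC50 of 1 µM final; on the % scale 0 is the no-effect control and ±100 the full control effect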
Summary of the method: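 Jurkat cells carrying an NFAT-driven β-lactamase reporter and co-transfected muscarinic M1 receptor were treated with compound plus carbachol (1 uM final, an EC50 level) for 5 h at 37 °C. CCF4 loading followed for 1 h at RT; 460/530 nm ratio gave %activity.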

[4] = Stat Signaling Pathway (AID 446); conditions: ME-180 SIE beta-lactamase reporter, IL-6 stimulated, 5 h; at 7.69 µM (top of the series) unless noted;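 further: ME-180 cervical cancer cells given 40 pM IL-6 alongside compound; SIE-controlled beta-lactamase reporter measured as 460/530 nm FRET emission ratio; on the % scale 0 is the no-effect control and ±100 the full control effect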
Summary of the method: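 Emission at 460 and 530 nm (excitation 405 nm) reports SIE-controlled beta-lactamase in ME-180 cells. Cells received compound with 40 pM IL-6 for 5 hrs at 37 C; data scaled between 300 pM IL-6 and 125 nM JAK-inhibitor controls.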

[5] = target: Glucocorticoid receptor (Homo sapiens) (UniProt P04150); test: GR-GFP Redistribution (AID 450;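 active means compounds whose dose series gives a full or clear partial fitted curve of increased nuclear translocation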; further: potency means the concentration at half of the fitted maximal effect); conditions: U2OS GR-GFP nuclear translocation, laser cytometry, 2 h
[6] = target: Glucocorticoid receptor (Homo sapiens) (UniProt P04150); test: GR-EFC Redistribution (AID 451; calls by dose curve; further: potency means the concentration at half of the fitted maximal effect); conditions: CHO-K1 GR-EFC translocation, beta-gal luminescence, 2 h
Summary of the method: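 CHO-K1 cells stably expressing nuclear-localized β-gal enzyme acceptor and GR fused C-terminally to the enzyme donor fragment; ligand-driven nuclear translocation restores β-gal by complementation. Compounds titrated up to 46 uM final, 2 h at 37 °C; luminescence read.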

[7] = target: Mitogen-activated protein kinase 10 (Mus musculus) (UniProt Q61831); test: JNK3 AlphaScreen Assay (AID 530); conditions: JNK3 lysate, c-Jun phosphorylation; series mostly up to 11.4 µM;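 further: kinase came from lysate of stimulated human HepG2 cells; signal reports phosphorylation of biotinylated GST-cJun 1-79 at Ser73 with 10 µM ATP; on the % scale 0 is the no-effect control and ±100 the full control effect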
Summary of the method: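 Biotinylated GST-cJun(1-79) served as substrate for JNK3 in HepG2 lysates stimulated with IL-1beta and TNF-alpha. ATP was 10 uM final, pH 7.6. Ser73 phosphorylation was quantified by AlphaScreen (680 nm excitation).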

[8] = target: 3',5'-cyclic-AMP phosphodiesterase 4B (Homo sapiens) (UniProt Q07343); test: qHTS Assay for Inhibitors of PDE-IV (AID 607; active means well fitted activation curve with a large enough effect in the main read-out, with a control signal flat, not every such curve was filed as active; further: % of control where 0% means no effect); conditions: HEK293 ACTOne CNG channel cells, membrane potential fluorescence; series mostly up to 22.9 µM
Summary of the method: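 The readout is membrane depolarisation from a cAMP-sensing CNG channel, detected with a potential dye at ex 535/em 590. Cells were HEK293-derived (endogenous PDE-IV) at 1000 cells/well, titrated up to 22.9 uM final.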

[9] = qHTS Assay for Identification of Small Molecule Agonists for Hypoxia Response Element Signaling Pathway (AID 914; active means well fitted activation curve with a large enough effect in the signal ratio, with a control signal flat, not every such curve was filed as active; the % refers to the signal ratio; further: % of control where 0% means no effect); conditions: ME-180 (cervical carcinoma) HRE-bla reporter, beta-lactamase ratio, CoCl2, 17 h; activation: stronger effect = higher value
Summary of the method: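 qHTS titration; ME-180 HRE-bla cells; EC50 CoCl2 co-treatment, 17 h at 37 degrees Celsius; CCF4 dye, ex 405nm, em 460nm and 530nm; %Activity from ratio; AC50.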

[10] = target: Cytochrome P450 2C19 (Homo sapiens) (UniProt P33261); test: qHTS Assay for Inhibitors and Substrates of Cytochrome P450 2C19 (AID 899; active means well fitted inhibition curve with a large enough effect; further: on the % scale 0 is the no-effect control and ±100 the full control effect; nearly all actives have a fitted effect of over 60% in size); conditions: recombinant CYP2C19, luciferin-H EGE luminescence; series mostly up to 11.4 µM
Summary of the method: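 In 50mM KPO4, the reaction held 5nM enzyme and KM-level (10uM) Luciferin-H EGE; it ran 60 min at 37C after NADPH regeneration and a 10 min compound preincubation. Luminescence values were scaled to 57uM ketoconazole as complete inhibition.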

Chain of Lysosomal acid glucosylceramidase (Homo sapiens) (P04062 whole entry, looked up): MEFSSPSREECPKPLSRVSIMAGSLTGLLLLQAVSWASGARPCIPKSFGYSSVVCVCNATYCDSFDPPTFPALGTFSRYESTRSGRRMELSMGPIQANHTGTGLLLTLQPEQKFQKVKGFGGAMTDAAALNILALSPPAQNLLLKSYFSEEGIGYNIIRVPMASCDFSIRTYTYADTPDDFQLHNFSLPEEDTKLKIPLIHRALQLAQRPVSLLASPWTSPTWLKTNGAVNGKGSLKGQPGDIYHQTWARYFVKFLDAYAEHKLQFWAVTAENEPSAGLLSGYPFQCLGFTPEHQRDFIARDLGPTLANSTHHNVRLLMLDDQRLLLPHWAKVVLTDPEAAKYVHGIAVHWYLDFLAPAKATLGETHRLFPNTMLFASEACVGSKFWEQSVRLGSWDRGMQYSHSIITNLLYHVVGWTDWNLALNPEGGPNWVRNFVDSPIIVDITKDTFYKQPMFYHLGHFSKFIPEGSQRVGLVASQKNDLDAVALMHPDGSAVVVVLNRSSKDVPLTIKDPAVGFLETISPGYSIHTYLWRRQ
Chain of Glucocorticoid receptor (Homo sapiens) (P04150 whole entry, looked up, the tested form may be a part): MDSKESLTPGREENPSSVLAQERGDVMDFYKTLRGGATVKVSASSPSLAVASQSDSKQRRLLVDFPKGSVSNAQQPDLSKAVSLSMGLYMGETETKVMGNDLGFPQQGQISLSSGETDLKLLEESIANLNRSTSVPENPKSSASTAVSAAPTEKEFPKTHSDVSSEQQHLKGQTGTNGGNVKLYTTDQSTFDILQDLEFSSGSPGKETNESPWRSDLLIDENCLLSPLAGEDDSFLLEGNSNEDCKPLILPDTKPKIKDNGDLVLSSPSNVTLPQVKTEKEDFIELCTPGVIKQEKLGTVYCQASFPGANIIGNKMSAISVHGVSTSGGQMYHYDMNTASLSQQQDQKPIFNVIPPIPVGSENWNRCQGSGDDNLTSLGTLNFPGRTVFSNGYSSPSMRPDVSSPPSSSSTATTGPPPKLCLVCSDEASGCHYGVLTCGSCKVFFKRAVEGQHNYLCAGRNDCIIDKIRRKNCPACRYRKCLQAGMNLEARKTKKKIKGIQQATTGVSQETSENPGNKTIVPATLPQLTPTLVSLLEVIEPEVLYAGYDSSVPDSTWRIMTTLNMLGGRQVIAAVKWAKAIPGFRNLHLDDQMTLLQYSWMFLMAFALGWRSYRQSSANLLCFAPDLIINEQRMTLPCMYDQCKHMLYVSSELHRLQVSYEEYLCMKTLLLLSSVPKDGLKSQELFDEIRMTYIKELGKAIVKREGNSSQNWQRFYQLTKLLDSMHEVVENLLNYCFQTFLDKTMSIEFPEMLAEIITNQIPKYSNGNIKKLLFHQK
Chain of 3',5'-cyclic-AMP phosphodiesterase 4B (Homo sapiens) (Q07343 whole entry, looked up): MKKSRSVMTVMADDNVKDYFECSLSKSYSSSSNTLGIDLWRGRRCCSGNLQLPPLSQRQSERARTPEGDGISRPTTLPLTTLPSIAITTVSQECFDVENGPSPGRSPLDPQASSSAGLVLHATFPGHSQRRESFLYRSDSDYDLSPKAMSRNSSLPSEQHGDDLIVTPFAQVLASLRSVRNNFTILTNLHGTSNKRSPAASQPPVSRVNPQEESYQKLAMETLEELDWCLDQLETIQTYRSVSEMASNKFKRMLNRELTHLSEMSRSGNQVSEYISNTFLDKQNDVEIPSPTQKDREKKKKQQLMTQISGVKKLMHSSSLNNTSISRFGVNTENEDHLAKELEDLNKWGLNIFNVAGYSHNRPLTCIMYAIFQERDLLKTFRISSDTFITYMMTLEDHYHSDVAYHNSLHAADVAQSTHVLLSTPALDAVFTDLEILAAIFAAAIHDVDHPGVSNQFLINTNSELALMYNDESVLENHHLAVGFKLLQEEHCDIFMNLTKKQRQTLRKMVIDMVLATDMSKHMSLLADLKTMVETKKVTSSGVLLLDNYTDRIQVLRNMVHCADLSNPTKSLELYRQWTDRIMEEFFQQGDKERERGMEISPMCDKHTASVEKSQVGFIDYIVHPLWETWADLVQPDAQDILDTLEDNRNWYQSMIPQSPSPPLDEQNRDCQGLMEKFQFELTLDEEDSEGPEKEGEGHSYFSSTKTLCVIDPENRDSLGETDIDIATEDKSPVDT
Chain of Cytochrome P450 2C19 (Homo sapiens) (P33261 whole entry, looked up): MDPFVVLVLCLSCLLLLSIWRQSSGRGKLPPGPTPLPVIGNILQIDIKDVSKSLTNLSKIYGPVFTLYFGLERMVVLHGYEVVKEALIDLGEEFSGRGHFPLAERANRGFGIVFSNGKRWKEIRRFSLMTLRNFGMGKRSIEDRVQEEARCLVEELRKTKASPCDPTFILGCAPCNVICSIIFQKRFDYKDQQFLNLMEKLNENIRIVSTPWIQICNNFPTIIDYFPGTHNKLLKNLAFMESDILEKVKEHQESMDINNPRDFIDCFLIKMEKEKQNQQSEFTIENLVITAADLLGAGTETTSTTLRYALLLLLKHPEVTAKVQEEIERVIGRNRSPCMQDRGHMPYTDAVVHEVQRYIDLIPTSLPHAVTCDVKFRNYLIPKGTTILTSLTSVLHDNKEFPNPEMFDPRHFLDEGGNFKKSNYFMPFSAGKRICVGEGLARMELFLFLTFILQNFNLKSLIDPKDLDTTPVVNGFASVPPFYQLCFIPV

O=c1[nH][nH]c(=S)c(=O)[nH]1
inactive: Potency [1] > 11.4 µM | activity change, negative = inhibition [2] -2.98% | activity change, negative = inhibition [3] 12.7% | activity, negative = inhibition [4] 3.19% | Potency [5] > 46 µM | Potency [6] > 9.22 µM | Potency [7] | Potency [8] | activation [9] 5.24%

c1ccc(-c2cc(-c3cc(-c4ccccn4)[nH]n3)n[nH]2)nc1
inactive: Potency [1] > 11.4 µM | activity change, negative = inhibition [2] 4.94% | activity change, negative = inhibition [3] 1.51% | activity, negative = inhibition [4] -2.75% | Potency [5] > 46 µM | Potency [6] > 9.22 µM | Potency [7] | Potency [8] | activation [9] 3.17%

O=C(O)[C@@H]1CCCN1Cc1ccc2c(c1)OCO2
inactive: Potency [1] > 11.4 µM | activity change, negative = inhibition [2] 2.76% | activity change, negative = inhibition [3] 10.2% | activity, negative = inhibition [4] 0.869% | Potency [5] > 46 µM | Potency [6] > 9.22 µM | Potency [7] | Potency [8] | activation [9] 7.45%

Nc1ccc(-c2ccc(Nc3cc(S(=O)(=O)O)c(N)c4c3C(=O)c3ccccc3C4=O)cc2)c(S(=O)(=O)O)c1
inactive: Potency [1] > 11.4 µM | activity change, negative = inhibition [2] 3.81% | activity change, negative = inhibition [3] -2.33% | activity, negative = inhibition [4] -2.95% | Potency [5] > 46 µM | Potency [6] > 9.22 µM | Potency [7] | Potency [8] | activation [9] -7.34%

Clc1ccccc1/C=C\c1ccnc2ccccc12
inactive: Potency [1] > 11.4 µM | activity change, negative = inhibition [2] -23.6% | activity change, negative = inhibition [3] 2.98% | activity, negative = inhibition [4] 1.25% | Potency [5] > 46 µM | Potency [6] > 9.22 µM | Potency [7] | Potency [8] | activation [9] -24.5%

OCCCNCc1ccncc1
inactive: Potency [1] > 11.4 µM | activity change, negative = inhibition [2] -2.93% | activity change, negative = inhibition [3] 5.43% | activity, negative = inhibition [4] -6.9% | Potency [5] > 46 µM | Potency [6] > 9.22 µM | Potency [7] | Potency [8] | activation [9] 1.84%

CSc1nc(C)cc(Nc2ccc(O)c(CN3CCCCC3)c2)n1
inactive: Potency [1] > 11.4 µM | activity change, negative = inhibition [2] -6.95% | activity change, negative = inhibition [3] -16.1% | activity, negative = inhibition [4] 2.99% | Potency [5] > 46 µM | Potency [6] > 9.22 µM | Potency [7] | Potency [8] | activation [9] 4.77%

CC(=O)[C@H](C(=N)C#N)C(=O)Nc1ccccc1
inactive: Potency [1] > 11.4 µM | activity change, negative = inhibition [2] -0.768% | activity change, negative = inhibition [3] -3.12% | activity, negative = inhibition [4] 13.1% | Potency [5] > 46 µM | Potency [6] > 9.22 µM | Potency [7] | Potency [8] | Potency [10]

CCN1CCC(O)([C@H](C(=O)O)c2ccccc2)CC1
inactive: Potency [1] > 11.4 µM | activity change, negative = inhibition [2] -5.97% | activity change, negative = inhibition [3] 16.2% | activity, negative = inhibition [4] 16.9% | Potency [5] > 46 µM | Potency [6] > 9.22 µM | Potency [7] | Potency [8] | activation [9] -12.7%

O=c1cc(N=Nc2ccc(O)cc2)[nH]c(=O)[nH]1
inactive: Potency [1] > 11.4 µM | activity change, negative = inhibition [2] -6.46% | activity change, negative = inhibition [3] -4.22% | activity, negative = inhibition [4] 4.24% | Potency [5] > 46 µM | Potency [6] > 9.22 µM | Potency [7] | Potency [8] | activation [9] -26.3%

c1ccc2nc(CC[C@@H]3CCCCN3)ccc2c1
inactive: Potency [1] > 11.4 µM | activity change, negative = inhibition [2] 7.07% | activity change, negative = inhibition [3] -3.97% | activity, negative = inhibition [4] -5.39% | Potency [5] > 46 µM | Potency [6] > 9.22 µM | Potency [7] | Potency [8] | activation [9] -14.2%

O=C(O)c1ccc2c(c1C(=O)O)C(=O)OC2(c1ccc(O)cc1)c1ccc(O)cc1
inactive: Potency [1] > 11.4 µM | activity change, negative = inhibition [2] 2.33% | activity change, negative = inhibition [3] 0.0722% | activity, negative = inhibition [4] 1.84% | Potency [5] > 46 µM | Potency [6] > 9.22 µM | Potency [7] | Potency [8] | activation [9] 9.96%

O=C(O)CCCc1ccc2ccccc2c1
inactive: Potency [1] > 11.4 µM | activity change, negative = inhibition [2] -3.28% | activity change, negative = inhibition [3] -9.96% | activity, negative = inhibition [4] 3.96% | Potency [5] > 46 µM | Potency [6] > 9.22 µM | Potency [7] | Potency [8] | activation [9] -6.23%
